Source: PubChem BioAssay (NCI)
Compounds without any hit were thinned out: in the full panel of roughly 83,000, 20% have a hit.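 Compound tested at a single concentration for 48 hours in 96-well plates; a percent growth value below 10 was scored as active.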 Calls of active or inactive are those of the source.

What was measured:
Test in all cases: NCI-60 one-dose screen, 48 h (100 = growth as untreated, 0 = no growth, -100 = all killed)
Details in all cases: 10 µM unless noted
T-47D breast = test system: T-47D breast
BT-549 breast = test system: BT-549 breast
MDA-MB-435 melanoma = test system: MDA-MB-435 melanoma
SW-620 colon = test system: SW-620 colon
MCF7 breast = test system: MCF7 breast
HCT-116 colon = test system: HCT-116 colon
HCC-2998 colon = test system: HCC-2998 colon
KM12 colon = test system: KM12 colon

Measured: growth

O=C1N[C@@H]2NC(=[N+]3CCOCC3)N[C@@H]2N1
inactive: T-47D breast 101% | BT-549 breast 110% | MDA-MB-435 melanoma 105% | SW-620 colon 98.8% | MCF7 breast 95.9% | HCT-116 colon 104% | HCC-2998 colon 108% | KM12 colon 107%

O=C1c2c(c3c4ccc(Br)cc4oc3c3[nH]c4ccccc4c23)C(=O)N1O
inactive: T-47D breast 11.8% | BT-549 breast 27.6% | MDA-MB-435 melanoma 19.1% | SW-620 colon 37.3% | MCF7 breast 22.4% | HCT-116 colon 17.9% | HCC-2998 colon 66.9% | KM12 colon 17.1%

c1ccc(C2=NN[C@H](c3cn(-c4ccccc4)nc3-c3ccccc3)C2)cc1
inactive: T-47D breast 43.5% | BT-549 breast 48.7% | MDA-MB-435 melanoma 67% | SW-620 colon 55.7% | MCF7 breast 74.4% | HCT-116 colon 22.8% | HCC-2998 colon 64.6% | KM12 colon 62.8%

N#CC1=C(c2ccc(Cl)cc2)Nc2c(c(-c3ccc(Cl)cc3)nn2-c2ccccc2)C12C(=O)Nc1ccc(Cl)cc12 (stereo not drawn)
inactive: T-47D breast 42.3% | BT-549 breast 31.7% | MDA-MB-435 melanoma 55.1% | SW-620 colon 54.8% | MCF7 breast 33.2% | HCT-116 colon 26.1% | HCC-2998 colon 69.1% | KM12 colon 27.7%

COc1cc2c(c(OC)c1OC)C(=O)CC(c1cccc(NC(=O)c3ccc(Br)cc3)c1)O2 (stereo not drawn)
inactive: T-47D breast 10% | BT-549 breast 15.7% | SW-620 colon 25.4% | MCF7 breast 23.4% | HCT-116 colon 23.4% | HCC-2998 colon 72.7% | KM12 colon 31.6%
active: MDA-MB-435 melanoma -18.3%

Cc1ccc(/C=N/Nc2nc(Nc3ccccc3)nc(-n3nc(C)cc3C)n2)cc1
active: T-47D breast 7.35% | BT-549 breast -5.91%
inactive: MDA-MB-435 melanoma 41.8% | SW-620 colon 48.8% | MCF7 breast 16.4% | HCT-116 colon 27.6% | HCC-2998 colon 43.1% | KM12 colon 25.6%

COC(=O)[C@H]1CCCN1C[C@@H](O)CN1C(=O)/C(=C\c2cc(OC)c(OC)c(OC)c2)c2ccccc21
inactive: T-47D breast 86.7% | BT-549 breast 111% | MDA-MB-435 melanoma 96.5% | SW-620 colon 95.7% | MCF7 breast 70.5% | HCT-116 colon 92.8% | HCC-2998 colon 102% | KM12 colon 98.9%

COc1cc(/C=C/C(=O)c2cccc(Nc3nc(Nc4ccccc4)nc(Nc4ccccc4)n3)c2)cc(OC)c1OC
inactive: T-47D breast 42.2% | BT-549 breast 64.2% | MDA-MB-435 melanoma 68.8% | SW-620 colon 35.4% | MCF7 breast 22.9% | HCT-116 colon 15.1% | HCC-2998 colon 16.7% | KM12 colon 52.7%

O=C1c2c(c3c4ccccc4[nH]c3c3ccc4ccccc4c23)C(=O)N1CCN1CCCCC1
inactive: T-47D breast 13.6% | BT-549 breast 78.9% | MDA-MB-435 melanoma 67.2% | SW-620 colon 30.5% | MCF7 breast 17.1% | HCT-116 colon 23.1% | KM12 colon 48%
active: HCC-2998 colon -0.0363%

COc1ccc(-c2nc3c(c(-c4ccccc4)nn3-c3ccccc3)c(-c3ccc(N4CCN(C)CC4)cc3)c2C#N)cc1
inactive: T-47D breast 96.2% | BT-549 breast 90.6% | MDA-MB-435 melanoma 93.9% | SW-620 colon 85.6% | MCF7 breast 81% | HCT-116 colon 81.4% | HCC-2998 colon 106% | KM12 colon 95.6%

COc1ccc(C(=O)Nc2ncc(Cc3cccc(Cl)c3)s2)cc1OC
inactive: BT-549 breast 50.7% | SW-620 colon 27.4% | MCF7 breast 11% | HCT-116 colon 27.2% | HCC-2998 colon 16.9% | KM12 colon 18%
active: T-47D breast 3.79% | MDA-MB-435 melanoma 0.543%

C#CCOc1cccc(Nc2ncnc3ccc(NC(=O)CCl)cc23)c1
active: T-47D breast -39.1% | BT-549 breast -68.9% | MDA-MB-435 melanoma -2.66% | SW-620 colon -27.1% | MCF7 breast -20.1% | HCT-116 colon -51.3% | HCC-2998 colon -61.9% | KM12 colon -51.4%

CN(C)CCNc1nc2c3cc(Cl)ccc3nn2c2ccccc12
inactive: T-47D breast 86.6% | BT-549 breast 73% | MDA-MB-435 melanoma 65.3% | SW-620 colon 23.7% | MCF7 breast 35.3% | HCT-116 colon 22.9% | HCC-2998 colon 56.3% | KM12 colon 39.5%

CN(CCn1sc(=O)n(Cc2ccccc2)c1=O)Cc1ccc2c(Cl)cc(Cl)c(O)c2n1
inactive: T-47D breast 44.9% | BT-549 breast 70.5% | MDA-MB-435 melanoma 55.8% | SW-620 colon 22.7% | MCF7 breast 29.9% | HCT-116 colon 19% | HCC-2998 colon 52.2% | KM12 colon 37.1%

Cc1cccc2c1NC(=O)C2(c1ccc(O)cc1)c1ccc(O)cc1
inactive: MDA-MB-435 melanoma 105% | SW-620 colon 103% | HCT-116 colon 68.7% | HCC-2998 colon 42.9% | KM12 colon 60.1%
active: T-47D breast -18.8% | BT-549 breast -35.9% | MCF7 breast 1.54%

O=C(O)c1[nH]c(=O)[nH]c(=O)c1[N+](=O)[O-]
inactive: T-47D breast 109% | BT-549 breast 107% | MDA-MB-435 melanoma 106% | SW-620 colon 109% | MCF7 breast 98.8% | HCT-116 colon 100% | HCC-2998 colon 99.2% | KM12 colon 115%

COc1ccc(OC)c(-c2c(C#N)c(-c3cccs3)nc3c2c(-c2ccccc2)nn3-c2ccccc2)c1
inactive: T-47D breast 94.3% | BT-549 breast 121% | MDA-MB-435 melanoma 104% | SW-620 colon 93.9% | MCF7 breast 98.6% | HCT-116 colon 91.7% | HCC-2998 colon 110% | KM12 colon 105%

CC(C)(C)n1cc(-c2ccnc(NCCNS(=O)(=O)c3cccc4ccccc34)c2)c(-c2cccc(F)c2)n1
active: T-47D breast -12.6% | BT-549 breast -80.9% | MDA-MB-435 melanoma -31.8% | SW-620 colon -26% | MCF7 breast -35% | HCT-116 colon -87.2% | HCC-2998 colon -41.8% | KM12 colon -14%

CCOC(=O)CSc1ncnc2c1c(-c1ccccc1)c(-c1ccccc1)n2-c1ccc(C)cc1
inactive: BT-549 breast 61.8% | MDA-MB-435 melanoma 74.2% | SW-620 colon 81.2% | MCF7 breast 52.5% | HCT-116 colon 53.5% | HCC-2998 colon 75.8% | KM12 colon 50.2%
active: T-47D breast 9.51%

Oc1c(Cl)cc(Cl)c2ccc(Cn3cc(-c4cc(F)cc(F)c4)nn3)nc12
active: SW-620 colon 4.81% | HCT-116 colon 5.12%
inactive: T-47D breast 40.4% | BT-549 breast 70.9% | MDA-MB-435 melanoma 60.8% | MCF7 breast 34.4% | HCC-2998 colon 103% | KM12 colon 102%

COc1ccccc1NC(=O)Cn1cc(CN2CCN(c3ccnc4cc(Cl)ccc34)CC2)nn1
inactive: T-47D breast 81.7% | BT-549 breast 96.8% | MDA-MB-435 melanoma 97.6% | SW-620 colon 91.9% | MCF7 breast 83.5% | HCT-116 colon 98.3% | HCC-2998 colon 107% | KM12 colon 89.6%

O=C1NCCC12CCN(c1c(Cl)cncc1-c1ccc(O)cc1)CC2
inactive: T-47D breast 93.7% | BT-549 breast 114% | MDA-MB-435 melanoma 100% | SW-620 colon 99.6% | MCF7 breast 95.4% | HCT-116 colon 97.3% | HCC-2998 colon 120% | KM12 colon 105%

CC(C)(C)n1cc(-c2ccnc(NCCCNS(=O)(=O)c3ccc(F)cc3)c2)c(-c2cccc(F)c2)n1
inactive: T-47D breast 24.6% | BT-549 breast 50.2% | MDA-MB-435 melanoma 73.8% | SW-620 colon 22.4% | MCF7 breast 41.2% | HCT-116 colon 37% | HCC-2998 colon 54.7% | KM12 colon 40.9%

N#CCSc1nnc2n(Cc3ccccc3)c(=O)c3c4c(sc3n12)CCCC4
inactive: T-47D breast 111% | BT-549 breast 98.7% | MDA-MB-435 melanoma 107% | SW-620 colon 109% | MCF7 breast 98.9% | HCT-116 colon 92.7% | HCC-2998 colon 105% | KM12 colon 101%

OB(O)c1cccc(-c2nc3ccc4[nH]ncc4c3c3c2CCCC3)c1
inactive: T-47D breast 66.6% | BT-549 breast 35.5% | MDA-MB-435 melanoma 45.3% | SW-620 colon 29.9% | MCF7 breast 70.1% | HCT-116 colon 25% | HCC-2998 colon 77.3% | KM12 colon 36.1%

CC1(C)CCC(S(=O)(=O)c2ccc3c(c2)/C(=N\O)c2cc(S(=O)(=O)N4CCC(O)(c5cccc(C(F)(F)F)c5)CC4)ccc2-3)CC1
active: T-47D breast -83.4% | BT-549 breast -80.8% | MDA-MB-435 melanoma -93.5% | SW-620 colon -92.9% | MCF7 breast -70.9% | HCT-116 colon -87.7% | HCC-2998 colon -82.9% | KM12 colon -86.7%

O=C1Nc2ccc(Br)cc2/C1=N/c1n[nH]c(=S)s1
inactive: T-47D breast 94.6% | BT-549 breast 121% | MDA-MB-435 melanoma 101% | SW-620 colon 97.1% | MCF7 breast 91.7% | HCT-116 colon 103% | HCC-2998 colon 97.5% | KM12 colon 95.5%

Cn1cc(-c2csc(-c3c[nH]c4ccc(Br)cc34)n2)c2cnccc21
active: T-47D breast -51.5% | BT-549 breast 7.16% | MDA-MB-435 melanoma -92% | SW-620 colon -82.6% | MCF7 breast -68.6% | HCT-116 colon -90.9% | HCC-2998 colon -76.5% | KM12 colon -79.9%

O=C(c1ccc(Cl)cc1)N1CCN(c2ccnc3cc(Cl)ccc23)CC1
inactive: T-47D breast 58% | BT-549 breast 106% | MDA-MB-435 melanoma 97.5% | SW-620 colon 104% | MCF7 breast 83.7% | HCT-116 colon 81.5% | HCC-2998 colon 108% | KM12 colon 94.9%

Cn1ccnc1C(=O)C(=O)Nc1ccc(CC(=O)Nc2ccccc2)cc1
inactive: T-47D breast 112% | BT-549 breast 103% | MDA-MB-435 melanoma 101% | SW-620 colon 102% | MCF7 breast 92.1% | HCT-116 colon 114% | HCC-2998 colon 106% | KM12 colon 105%

CN1CCN(Cc2ccc3c(NNC(=O)c4ccccc4)nc4cc(F)ccc4n23)CC1
inactive: T-47D breast 24.7% | BT-549 breast 49% | MDA-MB-435 melanoma 28.1% | SW-620 colon 25.3% | MCF7 breast 13.9% | HCT-116 colon 27% | HCC-2998 colon 32.1% | KM12 colon 20%
